Compound activity from PubChem BioAssay.
NPC1 prom act: NPC1 promoter activation; actives 2.4% (n = 320,000); Huh7 NPC1 promoter luciferase reporter, 24 h; Potency, µM (top dose mostly 9.22 µM), without a hit: at the top dose activation, actives largely listed as activators; AID 485313; note: % of control where 0% means no effect; nearly all actives have a fitted effect of over 60% in size
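Compounds in DMSO were transferred onto Huh7 NPC1-luciferase reporter cells pre-incubated 2 h; after 24 h at 37 °C, Amplite reagent was dispensed and luminescence recorded 10 min later.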
Rab9 promoter act: activates the Rab9 promoter; Huh7 Rab9 promoter-luciferase reporter, luminescence, 24 h; Potency, µM (top dose mostly 9.22 µM), for the others: at the top dose activation, negative = inhibition, most hits filed as activators; actives 2.8% (n = 320,000); AID 485297; note: % of control where 0% means no effect; nearly all actives have a fitted effect of over 60% in size
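Huh7 cells stably carrying Rab9 promoter–luciferase reporter, plated 1500 cells/well, compound added after 2 h and incubated 24 h at 37 °C; luciferase luminescence then read after 10 min with detection reagent.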
FLuc modulator: firefly luciferase modulation, counter-screen for miR-21 project | P08659 | purified FLuc, Km substrates, luminescence inhibition | Potency, µM (top dose mostly 57.5 µM), inactives show at the highest dose activity change, negative = inhibition, usual class: inhibitors | actives 6.9% (n = 360,000) | AID 588342;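 note: plate controls were vehicle for no effect and reference inhibitor for full effect; nearly all actives have a fitted effect of over 55% in size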
Target sequence (P08659 whole entry, looked up): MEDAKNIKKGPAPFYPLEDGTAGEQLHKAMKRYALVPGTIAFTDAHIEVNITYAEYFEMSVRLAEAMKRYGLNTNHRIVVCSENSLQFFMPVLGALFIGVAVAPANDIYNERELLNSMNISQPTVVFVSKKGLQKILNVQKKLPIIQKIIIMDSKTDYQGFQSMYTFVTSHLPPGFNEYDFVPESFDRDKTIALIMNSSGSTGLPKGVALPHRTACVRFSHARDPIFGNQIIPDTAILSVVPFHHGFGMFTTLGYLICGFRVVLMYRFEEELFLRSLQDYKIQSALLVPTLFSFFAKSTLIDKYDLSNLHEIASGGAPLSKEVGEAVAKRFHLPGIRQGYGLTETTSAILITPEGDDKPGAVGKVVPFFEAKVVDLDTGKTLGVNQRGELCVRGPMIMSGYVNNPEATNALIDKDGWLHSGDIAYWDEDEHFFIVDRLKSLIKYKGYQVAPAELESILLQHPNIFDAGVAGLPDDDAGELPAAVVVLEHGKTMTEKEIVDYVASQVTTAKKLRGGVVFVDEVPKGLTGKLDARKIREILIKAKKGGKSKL
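Purified P. pyralis luciferase (10nM final) with 10uM D-luciferin and 10uM ATP (Km levels) in 50mM Tris acetate pH 7.5, 10mM Mg acetate, 0.01% Tween-20, 0.05% BSA; qHTS 6-point titration, ~60 µM downward; luminescence read.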
ELG1 genotoxic: inducers of genotoxicity in HEK293T ELG1-luciferase cells | HEK293T ELG1-luciferase reporter, luminescence, 16 h | Potency, µM (titrated, usually from 46 µM), inactives show at the top dose activity change, positive = activation, usual class: activators | actives 1.3% (n = 330,000); note: % of control where 0% means no effect; nearly all actives have a fitted effect of over 60% in size
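Genotoxicity was scored as increased ELG1-luciferase reporter signal, measured by ONE-Glo luminescence (30 min, room temperature). Compound or vehicle exposure of the HEK293T reporter cells lasted 16 hr at 37°C.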
SMN2 splice enh: SMN2 splice variant enhancement. HEK293 SMN2-luciferase splicing reporter, luminescence, 30-36 h. Potency, µM (titrated, usually from 46.1 µM), without a hit: at the highest dose activity change, positive = activation, actives largely listed as activators. actives 2.8% (n = 210,000). AID 1458; note: % of control where 0% means no effect; nearly all actives have a fitted effect of over 55% in size
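HEK293 cells carry an SMN2 minigene-luciferase reporter in which exon 7 inclusion puts luciferase in frame. Cells were seeded at 2000 cells/well, attached for 10-12 hours, then exposed to compounds for 30-36 hours at 37C before ONE-Glo luminescence.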
Starred values were filed as active, the others as inactive; ? = inconclusive; nt = not tested or not shown; [ ] = dose if it differs, or a comment. The list is not random: actives were taken first. Their share in the collection is about 7.4%. Calls come from the whole dose curve; as a rule, active = well fitted curve in the direction sought with a large enough effect; inconclusive = small, poorly fitted or top-dose-only effect, or another doubt; inactive = no such curve, though single readings can be large; an effect the other way counts as inactive or inconclusive. Potency is the fitted concentration of half-maximal effect.

SMILES | NPC1 prom act | Rab9 promoter act | FLuc modulator | ELG1 genotoxic | SMN2 splice enh
O=C(COc1ccc(Cl)cc1Cl)N(C1CCCCC1)C1CCS(=O)(=O)C1 (configuration not stated) | -3.1% | -4.2% | 5.8% | -1.4% | nt
CCOC(=O)c1sc(NC(=O)c2ccco2)c(C#N)c1C | 0.0% | -2.1% | 13.5µM* | -1.8% | -2.6%
Cc1cccc(NC(=O)CN2C(=O)S/C(=C\c3ccc(-c4cccc(C(=O)O)c4C)o3)C2=O)c1 | -2.1% | 6.5% | 19µM* | 0.3% | 27.7%
N#C/C(=C\c1ccc(N2CCOCC2)o1)C(=O)NCCc1ccccc1 | -1.2% | 17.1% | 26.9µM* | 0.2% | 15.8%
O=C(CSc1ccccc1)Nc1nccs1 | 13.7% | ? | -16.0% | 6.7% | 16.9%
NC(=O)c1c(NC(=O)c2ccc(F)cc2Cl)sc2c1CCC2 | ? | ? | 13.5µM* | -1.8% | nt
CC(C)c1ccc(-c2csc(NC(=O)c3cccs3)c2C(=O)O)cc1 | 19.9% | 1.6% | 16.9µM* | -12.3% | nt
C=CCN(CC=C)CCOc1ccc(C)cc1[N+](=O)[O-] | 14.9% | 15.7% | 23.9µM* | 6.0% | 6.1%
CC(=O)Nc1cccc(OCC(=O)Nc2sccc2C(N)=O)c1 | 2.51µM* | 1.12µM* | 8.49µM* | ? | nt
CCOC(=O)/C(C#N)=C/N=c1ccc(C)cn1C | ? | ? | 16.9µM* | ? | nt
COc1ccccc1NC(=O)C(=O)Nc1ccccn1 | 3.98µM* | 3.16µM* | 8.49µM* | ? | 15.8µM*
COc1ccc(C)cc1NC(=O)NCCn1nnc2cc(S(=O)(=O)N(C)C)ccc21 | nt | nt | -6.7% | nt | nt
CCc1ccc2c(c1)c(=O)c(C(=O)c1ccccc1)cn2CC(=O)Nc1ccc(C)c(Cl)c1 | nt | nt | -6.0% | nt | 5.5%
Cc1ccc(C2=Nc3ccccc3N=C(C(Cl)Cl)C2)cc1 | 3.16µM* | 3.16µM* | 9.53µM* | ? | -67.1%
COc1ccc(C(=O)NCCc2nnc3ccc(SCC(=O)NCCc4ccc(OC)c(OC)c4)nn23)cc1 | -0.7% | -0.8% | -1.5% | 1.2% | nt
O=C(Nc1ccc2ccccc2c1)c1cnccn1 | 3.55µM* | 1µM* | ? | ? | 11.2µM*
N#Cc1cccc(NC(=O)N2CC[C@@]3(CCCN(C(=O)c4cc(C(F)(F)F)cc(C(F)(F)F)c4)C3)C2)c1 | nt | nt | nt | nt | -18.3%
COc1ccc(N(Cc2ccccc2)N=O)cc1 | -2.1% | -2.7% | -18.5% | 6.4% | nt
COc1ccc(Br)cc1CNC(=O)c1cnc2sc(N3CCCC3)nn2c1=O | nt | nt | -2.1% | nt | nt
COCCC(=O)N1CCC(Oc2ccc(C(=O)N3CCCC(CCCO)C3)cc2)CC1 (configuration not stated) | 2.6% | -6.2% | 1.2% | -10.1% | nt
CCN(CC(=O)NCc1ccc(F)cc1)C(=O)c1ccc(COc2ccccc2)cc1 | ? | ? | 16.9µM* | -0.6% | nt
Cc1cccc(NC(=O)CSc2n[nH]c(-c3cccnc3)n2)c1 | -1.7% | -2.8% | -4.5% | -0.1% | nt
Cc1cc(C)cc(NC(=O)CCc2c(C)nn(-c3ccc(N4CCCCC4)nn3)c2C)c1 | ? | ? | 4.78µM* | 9.9%[9.26 µM] | nt
CCOc1cccc(N2CCN(CCNC(=O)Nc3ccc(C)cc3)CC2)c1C | -3.0% | -10.1% | 0.1% | -6.3% | nt
CC(=O)C[C@@H](O)CC(=O)[C@@H]1OC(=O)[C@H](C)C/C=C\Cc2ccccc21 | nt | nt | nt | 4.9% | nt
SMILES | NPC1 prom act | Rab9 promoter act | FLuc modulator | ELG1 genotoxic | SMN2 splice enh
CCOc1ccc2nc(NC(=O)c3cccc(-c4cc5ccccc5oc4=O)c3)sc2c1 | 22.5% | -1.4% | -16.0% | 12.8% | -14.4%[1.84 µM]
Cc1nc(CSc2nsc(/C=C/N(C)C)c2C#N)cs1 | -15.4% | 13.2% | 23.9µM* | 0.7% | -4.2%
COc1ccc(S(=O)(=O)c2c(Nc3ccc(C)cc3C)sc(C(=O)c3ccc(F)cc3)c2N)cc1 | nt | nt | -0.1% | nt | nt
COc1cccc(OCc2nc3ncc(Br)cc3[nH]2)c1 | -7.9% | 11.5% | -18.9% | ? | ?
COc1ccc(/C=N/Nc2nc(-c3cccnc3)nc3ccccc23)cc1OC | 4.9% | 6.9% | 2.13µM* | 3.5% | nt
CCc1ccc(-c2ccc(C(=O)C(F)(F)F)[nH]2)cc1 | 2µM* | 1.12µM* | 2.13µM* | ? | ?
CC(C)Sc1nc2ccc(Br)cc2[nH]1 | 23.3% | ? | 16.9µM* | ? | nt
